Screens from PubChem BioAssay.
HSV augment: enhancers of HSV replication in host cells, fold increase, host cell viability | 0.005% of 220,000 active | HSV replication augmentation in cells | maximum fold increase; in the data active means maximum fold increase above about 1.5; tested in PC3 cells
Furin inhibitor: human furin inhibitors, primary screen, biochemical, fluorescence intensity; P09958; purified furin, fluorogenic substrate cleavage; inhibition, % at 20 µM or 30 µM; 0.061% of 220,000 active; AID 463115, 2010; in the data active means inhibition above about 25%
Target sequence (P09958 108-714 limits assumed): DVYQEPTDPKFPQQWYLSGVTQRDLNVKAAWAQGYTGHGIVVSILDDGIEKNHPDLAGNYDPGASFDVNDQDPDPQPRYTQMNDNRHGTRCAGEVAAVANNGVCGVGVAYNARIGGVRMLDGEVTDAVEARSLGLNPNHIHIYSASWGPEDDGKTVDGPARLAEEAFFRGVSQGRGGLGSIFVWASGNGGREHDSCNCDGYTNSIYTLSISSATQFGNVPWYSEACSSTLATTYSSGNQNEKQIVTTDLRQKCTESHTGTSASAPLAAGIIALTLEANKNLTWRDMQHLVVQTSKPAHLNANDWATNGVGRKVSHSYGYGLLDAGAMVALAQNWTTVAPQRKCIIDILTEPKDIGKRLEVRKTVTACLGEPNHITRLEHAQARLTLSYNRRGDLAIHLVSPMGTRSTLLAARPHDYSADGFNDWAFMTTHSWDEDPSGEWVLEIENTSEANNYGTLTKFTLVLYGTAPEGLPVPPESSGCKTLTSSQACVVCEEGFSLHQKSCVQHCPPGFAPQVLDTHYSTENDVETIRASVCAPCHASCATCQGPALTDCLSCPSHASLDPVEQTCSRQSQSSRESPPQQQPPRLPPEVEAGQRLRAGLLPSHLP
Pf gamet viab: late stage P. falciparum gametocyte viability inhibitors, primary screen, ATP luminescence, HTS. AID 743093, 2013. 0.065% of 150,000 active. P. falciparum stage V gametocytes, 24 h. inhibition, % at 10.9 µM;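 active means inhibition above the mean plus 3 SD of compounds within the control limits, set per campaign, cut at about 38% in these data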
EP2 mod: EP2 receptor modulators, cAMP readout, primary screen, cell-based, HTRF cAMP, PGE2 stimulation | 0.83% of 260,000 active | AID 940, 2007 | EP2-expressing cells, cAMP HTRF FRET, PGE2 co-stimulation | induction, % at 25 µM;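 active means compounds whose cAMP rise, as percent of the full-agonist control response, exceeds 60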;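 further: rat C6 glioma line stably carrying human EP2 under a CMV promoter; the protocol text gives 20 µM as final concentration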
PGE2 EP2 inh: human EP2 receptor antagonists, primary screen, TR-FRET cAMP, C6 glioma cells. Prostaglandin E2 receptor EP2 subtype (Homo sapiens), P43116. C6 glioma cells expressing human EP2; cells stimulated with saturating PGE2. inhibition, % at 25 µM. 0.52% of 260,000 active. AID 1422, 2008;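 active means percent inhibition above 40 after rounding to a whole number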;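 further: rat C6 glioma host cells with rolipram phosphodiesterase inhibitor present; the protocol text gives 20 µM as final concentration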
EP2 cAMP induct: cAMP induction in EP2, EP4, beta2-AR and parental cells, confirmation, counter-screen for EP2 modulator project, cell-based, five parallel assays, C6 glioma, HEK293. shares compounds with EP2 mod. cAMP HTRF induction; plus low (about EC15) PGE2 agonist. calls only at 20 µM (by protocol). 47% of 1,300 active;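 active means cAMP induction above 50% in the main assay while under 30% in all four parallel counter assays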;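 further: rat C6 glioma cells stably expressing human EP2 receptor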
Large screens that a line does not name were inactive (follow-up assays come after a bar, where shown). The list is not random: actives were taken first. Their share in the collection is about 1.4%.

N#C/C(=C\c1ccc(N2CCOCC2)c([N+](=O)[O-])c1)c1nc2ccccc2[nH]1	none
COc1ccc(N=N/C(=C\O)C(=O)c2cccs2)cc1	EP2 mod 67 (no result: HSV augment) | EP2 cAMP induct inactive
CC1CCN(C(C)C(=O)Nc2ccccc2-c2ccccc2)CC1 (centres undefined)	EP2 mod 82.5 | EP2 cAMP induct active
COC(=O)[C@]1(Cc2ccccc2)N[C@H](c2ccc(-c3ccccc3)cc2)[C@@H]2C(=O)N(C)C(=O)[C@@H]21	none (no result: HSV augment, Furin inhibitor, EP2 mod, PGE2 EP2 inh)
Cc1ccc(C(Sc2ccccc2)C(Cn2cncn2)C(=O)c2ccccc2)cc1 (centres undefined)	EP2 mod 72.8 (no result: Pf gamet viab) | EP2 cAMP induct active
CC(C)(C)S(=O)(=O)c1cnc(-c2ccccn2)nc1N	none
COc1c(O)cc2oc3cc(O)c(CC=C(C)C)c(O)c3c(=O)c2c1CC=C(C)C	none (no result: HSV augment, Furin inhibitor, Pf gamet viab) | EP2 cAMP induct inactive
COCCOC(=O)c1c(C)oc2ccc(OCc3ccccc3)cc12	EP2 mod 65.2 | EP2 cAMP induct inactive
C=CCNC(=S)NNc1nc(N2CCCC2)nc(N2CCCC2)n1	none (no result: HSV augment, Furin inhibitor, EP2 mod, PGE2 EP2 inh)
CCN(CC)S(=O)(=O)c1ccc(Cl)c(NC(=O)COC(=O)c2ccc(O)cc2)c1	none
N#Cc1sc2nc(C3CC3)cc(-c3ccc(Cl)cc3)c2c1N	EP2 mod 75.7 | EP2 cAMP induct inactive
CC(C)c1nc(Cl)c(C#N)c2c1CSC(C)(C)C2	EP2 mod 73.5 (no result: Pf gamet viab) | EP2 cAMP induct active
CC(C)n1c2ccccc2c2nnc(SCC(=O)Nc3ccccc3C(=O)O)nc21	EP2 mod 73 | EP2 cAMP induct inactive
CC(=O)NC(c1ccccc1)c1cccnc1 (centres undefined)	EP2 mod 70 | EP2 cAMP induct inactive
O=C(CN1CCCC1)Nc1ccccc1Sc1ccc(Cl)cc1	none
CC(Sc1ccc2ccccc2n1)C(=O)O (centres undefined)	EP2 mod 97 (no result: HSV augment, Pf gamet viab, PGE2 EP2 inh) | EP2 cAMP induct inactive
Cc1cc(C)c(N=C2CCCN2Cc2ccccc2)c(C#N)c1	EP2 mod 78 (no result: Pf gamet viab) | EP2 cAMP induct active
CCOC(=O)c1ccc2nc(C(F)(F)F)[nH]c(=O)c2c1	EP2 mod 73 | EP2 cAMP induct inactive
Cc1ccc(S(=O)(=O)CCC(=O)NCCN2C(=O)S/C(=C/c3ccc(F)cc3)C2=O)cc1	none
N#CCSc1ncnc2sc3c(c12)CCC3	none (no result: Pf gamet viab)
CCCC(=O)N1CCN(c2ccc(NC(=O)c3ccc([N+](=O)[O-])o3)cc2)CC1	none
O=C(O)c1ccc(C(=O)O)c(C(=O)Nc2ccc3c(c2)Cc2ccccc2-3)c1	EP2 mod 92, PGE2 EP2 inh 61 (no result: HSV augment, Furin inhibitor, Pf gamet viab) | EP2 cAMP induct active
CN(Cc1c(C(=O)N2CCc3ccccc3C2)nc2ccc(Cl)cn12)C(C1CC1)C1CC1	EP2 mod 76.5 | EP2 cAMP induct inactive
OC1(c2ccc(Br)cc2)CN(c2ccccc2)C2=[N+]1CCS2 (centres undefined)	EP2 mod 75.0 | EP2 cAMP induct active
O=C(Cn1nc(-c2nccc3ccccc23)oc1=O)NC1CCCCC1	none (no result: HSV augment, Furin inhibitor, Pf gamet viab)
Cc1ccc(C)c(CN2C(=O)C(C)Oc3ccc(C)cc32)c1 (centres undefined)	EP2 mod 79.8 | EP2 cAMP induct active
COC(=O)[C@H](C)NC(=O)NC1CCCc2ccccc21 (some centres undefined)	none (no result: Pf gamet viab)
Cc1ccsc1-c1n[nH]c(=S)n1C1CCCCC1	EP2 mod 62.9 | EP2 cAMP induct inactive
CCCN1C(=O)/C(=C/c2ccncc2)SC1=S	none (no result: Pf gamet viab)
CCn1c(-c2ccc(F)cc2)cnc1SCC(=O)Nc1ccc(N(C)C)cc1	none (no result: HSV augment, Furin inhibitor, Pf gamet viab)
Cc1ccc2[nH]c3c(=S)nc[nH]c3c2c1	EP2 mod 88 | EP2 cAMP induct inactive
O=C(CCn1nc(-c2ccc(Cl)cc2)c2ccccc2c1=O)NCC1CCCO1 (centres undefined)	none (no result: Pf gamet viab)
CC(C)(Sc1ccc(CCN(CCCCC2CCCCC2)C(=O)NC2CCCCC2)cc1)C(=O)O	EP2 mod 66 (no result: HSV augment, Furin inhibitor, Pf gamet viab) | EP2 cAMP induct inactive
Cc1ccc(S(=O)(=O)Nc2ccc(Cl)cc2C(=O)c2ccc(F)cc2)cc1	EP2 mod 67.0 | EP2 cAMP induct inactive
NC(=O)c1sc2nc(N3CCCCC3)c3c(c2c1N)CCCC3	EP2 mod 76 | EP2 cAMP induct active
Cc1nnc(SCc2ccccc2)nc1-c1ccccc1	none (no result: Furin inhibitor, Pf gamet viab, EP2 mod)
COc1ccc(Oc2nc3c(c(=O)n(C)c(=O)n3C)n2Cc2ccccc2)cc1	none
O=C(NCCn1cc(SCc2ccc(F)cc2)c2ccccc21)c1ccccc1F	none (no result: Pf gamet viab)
Cc1sc2ncnc(N(C)Cc3cccs3)c2c1C	none | EP2 cAMP induct active
C=CCNC(=S)NNc1nc(Nc2ccccc2)nc(N2CCCCC2)n1	EP2 mod 74.4 | EP2 cAMP induct inactive
Cc1noc(C)c1CSc1ncnc2sc3c(c12)CCC(C)C3 (centres undefined)	EP2 mod 69.8 (no result: Pf gamet viab) | EP2 cAMP induct inactive
COc1ccc2[nH]c(=O)c(CN(C(=O)c3cccnc3)c3ccccc3)cc2c1	none (no result: Pf gamet viab)
O=[N+]([O-])c1ccc(Cl)c2c1C1C=CCC1C(c1ccccn1)N2 (centres undefined)	EP2 mod 75 | EP2 cAMP induct active
CCOC(=O)C(C)n1nc(C)n2c(cc3sc(C)cc32)c1=O (centres undefined)	none (no result: HSV augment, Furin inhibitor, Pf gamet viab, PGE2 EP2 inh)
Cc1ccc(OCCNC(=O)c2cc(=O)[nH]c3ccccc23)cc1	none
O=S(=O)(c1cccc(C(F)(F)F)c1)N1c2ccccc2-n2cccc2[C@H]1c1cccnc1	none (no result: HSV augment, Furin inhibitor, Pf gamet viab) | EP2 cAMP induct active
CCOc1ccc(Cn2c3ccc(OC)cc3c3nc4ccccc4nc32)cc1	none
COC(=O)Cn1c2ccc(Cl)cc2c2nc(C)sc21	none
Cc1ccc(C)n1-c1ccc(N(C)C)cc1	EP2 mod 66.0 (no result: HSV augment) | EP2 cAMP induct inactive
Cc1cc(-c2n[nH]c(=S)n2Cc2ccccc2)cs1	none (no result: Pf gamet viab)
O=C(O)/C=C/C(O)c1ccc(Cl)cc1 (centres undefined)	EP2 mod 79 (no result: HSV augment, Furin inhibitor, Pf gamet viab) | EP2 cAMP induct inactive
CCSc1ccccc1C(=O)Nc1ccc([N+](=O)[O-])cc1OC	EP2 mod 65.6 | EP2 cAMP induct inactive
CC(C)N1CCN(Cc2nc3c(s2)CCCC3)CC1CCO (centres undefined)	none
CC(=O)OCC(=O)[C@H]1CCC2C3CCC4=CC(=O)CC[C@]4(C)C3CC[C@@]21C (some centres undefined)	none (no result: HSV augment, Furin inhibitor, Pf gamet viab)
Cc1ccc(S(=O)(=O)N(CC(=O)N/N=C\c2cccs2)c2cccc3cccnc23)cc1	none
Cc1ccc2c(c1)C(=NC1CCCCC1)c1cc3ccccc3nc1-2	none
CN1CCN(CCCNN)CC1	none (no result: HSV augment, Furin inhibitor, Pf gamet viab)
CC(=O)Nc1nnc(CCN2CCCCC2)s1	EP2 mod 72.0 | EP2 cAMP induct inactive
